Measured values taken from PubChem BioAssay (NCI).
The panel holds about 83,000 compounds, 20% with a hit somewhere; the sample as a whole holds those more often.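 Percent growth is the endpoint: 0 to 100 indicates growth inhibition (40 means 60% inhibition), 0 means no net growth, and negative values indicate cell death.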 Calls of active or inactive are those of the source. Rule for the calls: active = growth percent below 10; inactive = the rest.

Columns and labels:
Assay in all cases: NCI-60 one-dose screen, 48 h (100 = growth as untreated, 0 = no growth, -100 = all killed)
Details in all cases: 10 µM unless noted
SR leukemia = tested on: SR leukemia
RPMI-8226 leukemia = tested on: RPMI-8226 leukemia
OVCAR-5 ovarian = tested on: OVCAR-5 ovarian
OVCAR-4 ovarian = tested on: OVCAR-4 ovarian
SK-OV-3 ovarian = tested on: SK-OV-3 ovarian
IGROV1 ovarian = tested on: IGROV1 ovarian
OVCAR-3 ovarian = tested on: OVCAR-3 ovarian
HS 578T breast = tested on: HS 578T breast
NCI/ADR-RES ovarian = tested on: NCI/ADR-RES ovarian
T-47D breast = tested on: T-47D breast
BT-549 breast = tested on: BT-549 breast
MDA-MB-435 melanoma = tested on: MDA-MB-435 melanoma
SW-620 colon = tested on: SW-620 colon
MCF7 breast = tested on: MCF7 breast
HCT-116 colon = tested on: HCT-116 colon
HCC-2998 colon = tested on: HCC-2998 colon
KM12 colon = tested on: KM12 colon
OVCAR-8 ovarian = tested on: OVCAR-8 ovarian

Measured: growth

Cn1ccnc1C(=O)/C=C/c1ccc(C(=O)Nc2nc3ccccc3[nH]2)cc1
inactive: SR leukemia 11.2% | RPMI-8226 leukemia 10.7% | OVCAR-5 ovarian 59.9% | OVCAR-4 ovarian 36.7% | SK-OV-3 ovarian 77.2% | IGROV1 ovarian 36% | HS 578T breast 40.2% | NCI/ADR-RES ovarian 24.6% | T-47D breast 49.6% | MDA-MB-435 melanoma 18.8% | MCF7 breast 19.5% | HCT-116 colon 23.1% | HCC-2998 colon 45.4% | KM12 colon 14.4%
active: OVCAR-3 ovarian 7.54% | BT-549 breast 5.05% | SW-620 colon 5.35%

CN(C)c1ccc(-c2nc3ncc(Br)cc3o2)cc1
inactive: SR leukemia 94.4% | OVCAR-8 ovarian 99.6% | OVCAR-5 ovarian 100% | OVCAR-4 ovarian 113% | SK-OV-3 ovarian 94.8% | IGROV1 ovarian 17% | OVCAR-3 ovarian 112% | HS 578T breast 97.2% | NCI/ADR-RES ovarian 88.4% | T-47D breast 75.7% | BT-549 breast 78.3% | MDA-MB-435 melanoma 115% | SW-620 colon 99.3% | MCF7 breast 97.6% | HCT-116 colon 86.8% | HCC-2998 colon 85% | KM12 colon 113%

Nc1nc2c(c(=O)[nH]1)C1(C(=O)Nc3ccccc31)c1c(nc(N)[nH]c1=O)N2
inactive: SR leukemia 111% | OVCAR-8 ovarian 114% | OVCAR-5 ovarian 112% | OVCAR-4 ovarian 102% | SK-OV-3 ovarian 108% | IGROV1 ovarian 101% | OVCAR-3 ovarian 103% | HS 578T breast 110% | NCI/ADR-RES ovarian 102% | T-47D breast 92.3% | BT-549 breast 102% | MDA-MB-435 melanoma 106% | SW-620 colon 97.3% | MCF7 breast 94.8% | HCT-116 colon 116% | HCC-2998 colon 114% | KM12 colon 101%

N/C(=N\c1nc2ccccc2s1)NC(=O)Nc1ccccc1Cl
inactive: OVCAR-8 ovarian 15.5% | OVCAR-5 ovarian 32.5% | OVCAR-4 ovarian 69.3% | SK-OV-3 ovarian 31.8% | IGROV1 ovarian 20.8% | HS 578T breast 30% | T-47D breast 37% | BT-549 breast 18.6% | SW-620 colon 27.7% | MCF7 breast 21.1% | HCT-116 colon 13% | HCC-2998 colon 14.2% | KM12 colon 12.7%
active: SR leukemia 9.92% | OVCAR-3 ovarian -14.2% | NCI/ADR-RES ovarian 6.38% | MDA-MB-435 melanoma -31.8%

CN1CCC[C@@H]1CCO[C@](C)(c1ccccc1)c1ccc(Cl)cc1
inactive: SR leukemia 59.7% | OVCAR-8 ovarian 88.1% | OVCAR-5 ovarian 73.6% | OVCAR-4 ovarian 75.6% | SK-OV-3 ovarian 73.9% | IGROV1 ovarian 63.6% | OVCAR-3 ovarian 100% | HS 578T breast 80.9% | NCI/ADR-RES ovarian 76.5% | T-47D breast 56.1% | BT-549 breast 69.1% | MDA-MB-435 melanoma 49.8% | SW-620 colon 80% | MCF7 breast 63.3% | HCT-116 colon 47.9% | HCC-2998 colon 61.8% | KM12 colon 88%

CCN(CC)CCCCCCCNc1c2ccc(Cl)cc2nc2ccc(OC)cc12
inactive: NCI/ADR-RES ovarian 12.7%
active: SR leukemia -16.5% | OVCAR-8 ovarian -41.8% | OVCAR-5 ovarian -8.18% | OVCAR-4 ovarian -43% | SK-OV-3 ovarian -30.7% | IGROV1 ovarian -64.3% | OVCAR-3 ovarian -39.6% | HS 578T breast -42.7% | T-47D breast -42.3% | BT-549 breast -20.9% | MDA-MB-435 melanoma -78.9% | SW-620 colon -52.9% | MCF7 breast -32.4% | HCT-116 colon -49.6% | HCC-2998 colon -78.9% | KM12 colon -37.2%

C1CCC(C(CC2CCCCN2)C2CCCCC2)CC1 (stereo unspecified)
inactive: OVCAR-4 ovarian 28.8% | HS 578T breast 57% | NCI/ADR-RES ovarian 14.3% | BT-549 breast 41.1%
active: SR leukemia -39.7% | RPMI-8226 leukemia 5.39% | SK-OV-3 ovarian -52.3% | IGROV1 ovarian 6.73% | OVCAR-3 ovarian -3.79% | T-47D breast -48.9% | MDA-MB-435 melanoma -73.8% | SW-620 colon -84.6% | MCF7 breast -62.6% | HCT-116 colon -94.1% | HCC-2998 colon -90.6% | KM12 colon -54.1%

N=C1c2nc3n(c2C(=O)c2nc4n(c21)CCCCC4)CCCCC3
inactive: SR leukemia 91.8% | RPMI-8226 leukemia 99.1% | OVCAR-5 ovarian 123% | OVCAR-4 ovarian 93.2% | SK-OV-3 ovarian 107% | IGROV1 ovarian 130% | OVCAR-3 ovarian 111% | HS 578T breast 112% | NCI/ADR-RES ovarian 110% | T-47D breast 116% | BT-549 breast 110% | MDA-MB-435 melanoma 111% | SW-620 colon 105% | MCF7 breast 94.5% | HCT-116 colon 107% | HCC-2998 colon 112% | KM12 colon 106%

Cc1ncc(C(=O)Nc2ccc(CN3CCN(C)CC3)c(C(F)(F)F)c2)cc1C#Cc1cncc2ncccc12
inactive: RPMI-8226 leukemia 49.7% | OVCAR-5 ovarian 69% | OVCAR-4 ovarian 51.7% | SK-OV-3 ovarian 68.4% | IGROV1 ovarian 24.9% | OVCAR-3 ovarian 83% | HS 578T breast 47.9% | NCI/ADR-RES ovarian 86.8% | T-47D breast 83.7% | BT-549 breast 85.4% | MDA-MB-435 melanoma 36.9% | SW-620 colon 59.6% | MCF7 breast 71.9% | HCT-116 colon 42.2% | HCC-2998 colon 74.5% | KM12 colon 13.6%
active: SR leukemia -13.2%

COc1ccc(C2CC(c3ccc4c(c3)OCO4)=NN2C=O)cc1 (stereo unspecified)
inactive: SR leukemia 100% | OVCAR-8 ovarian 106% | OVCAR-5 ovarian 110% | OVCAR-4 ovarian 92.8% | SK-OV-3 ovarian 108% | IGROV1 ovarian 127% | OVCAR-3 ovarian 128% | HS 578T breast 115% | NCI/ADR-RES ovarian 103% | T-47D breast 99.2% | BT-549 breast 89.1% | MDA-MB-435 melanoma 110% | SW-620 colon 104% | MCF7 breast 98.6% | HCT-116 colon 96.4% | HCC-2998 colon 102% | KM12 colon 105%

C(=C1c2ccccc2-c2ccccc21)c1ccncc1
active: SR leukemia 9.55% | OVCAR-3 ovarian 5.44% | NCI/ADR-RES ovarian 4.8% | MDA-MB-435 melanoma -21.7%
inactive: OVCAR-8 ovarian 64.1% | OVCAR-5 ovarian 81% | OVCAR-4 ovarian 57.1% | SK-OV-3 ovarian 75.5% | IGROV1 ovarian 44.9% | HS 578T breast 49.5% | T-47D breast 72.2% | BT-549 breast 38.6% | SW-620 colon 17.1% | MCF7 breast 18.8% | HCT-116 colon 16.4% | HCC-2998 colon 66.6% | KM12 colon 18.5%

O=C1Nc2ccc(Cl)cc2/C1=C/c1cccs1
inactive: SR leukemia 99.4% | RPMI-8226 leukemia 100% | OVCAR-5 ovarian 110% | OVCAR-4 ovarian 35.9% | SK-OV-3 ovarian 93.6% | IGROV1 ovarian 65.1% | OVCAR-3 ovarian 87.8% | HS 578T breast 96.2% | NCI/ADR-RES ovarian 92.8% | T-47D breast 16.9% | BT-549 breast 95.4% | MDA-MB-435 melanoma 105% | SW-620 colon 103% | MCF7 breast 44.6% | HCT-116 colon 99.2% | HCC-2998 colon 77.6% | KM12 colon 86.8%

COc1cc(-c2nc3nc4sc(C)c(C)c4c(=O)n3[nH]2)cc(OC)c1OC
inactive: SR leukemia 30.7% | RPMI-8226 leukemia 74.3% | OVCAR-5 ovarian 96.4% | OVCAR-4 ovarian 93.5% | SK-OV-3 ovarian 92% | IGROV1 ovarian 66.6% | OVCAR-3 ovarian 93.1% | HS 578T breast 87.7% | NCI/ADR-RES ovarian 70.8% | T-47D breast 57% | BT-549 breast 77.8% | SW-620 colon 79.1% | MCF7 breast 35.7% | HCT-116 colon 75.9% | HCC-2998 colon 94.2% | KM12 colon 76.6%
active: MDA-MB-435 melanoma 7.6%

Nc1ccc(N=Nc2ccccc2)cc1[N+](=O)[O-]
inactive: SR leukemia 93.2% | OVCAR-8 ovarian 94.7% | OVCAR-5 ovarian 110% | OVCAR-4 ovarian 71.5% | SK-OV-3 ovarian 97.9% | IGROV1 ovarian 62.9% | OVCAR-3 ovarian 102% | HS 578T breast 139% | NCI/ADR-RES ovarian 95.9% | T-47D breast 59.8% | BT-549 breast 85.4% | MDA-MB-435 melanoma 101% | SW-620 colon 93.1% | MCF7 breast 24.1% | HCT-116 colon 91.4% | HCC-2998 colon 103% | KM12 colon 53.2%

O=C(COc1ccc(/C=C2\Cc3ccccc3C2=O)cc1)c1ccc(Cl)cc1
inactive: SR leukemia 117% | RPMI-8226 leukemia 90.3% | OVCAR-5 ovarian 102% | OVCAR-4 ovarian 112% | SK-OV-3 ovarian 112% | OVCAR-3 ovarian 128% | HS 578T breast 105% | NCI/ADR-RES ovarian 92.6% | T-47D breast 102% | BT-549 breast 113% | MDA-MB-435 melanoma 95.4% | SW-620 colon 107% | MCF7 breast 97.1% | HCT-116 colon 77.7% | HCC-2998 colon 82.2% | KM12 colon 107%

COCCCNS(=O)(=O)c1ncnc2nc[nH]c12
inactive: SR leukemia 108% | RPMI-8226 leukemia 107% | OVCAR-5 ovarian 100% | OVCAR-4 ovarian 113% | SK-OV-3 ovarian 121% | IGROV1 ovarian 142% | OVCAR-3 ovarian 102% | HS 578T breast 104% | NCI/ADR-RES ovarian 99.5% | T-47D breast 105% | BT-549 breast 123% | MDA-MB-435 melanoma 107% | SW-620 colon 101% | HCT-116 colon 93.5% | HCC-2998 colon 102% | KM12 colon 95.7%

CN1CCN(CCCOc2ccc3ncnc(Nc4ccc(OCc5cccc(F)c5)c(Cl)c4)c3c2)CC1
inactive: SK-OV-3 ovarian 12.4% | NCI/ADR-RES ovarian 18.3% | BT-549 breast 72%
active: SR leukemia -6.49% | RPMI-8226 leukemia -24.6% | OVCAR-5 ovarian -59.4% | OVCAR-4 ovarian -19.9% | IGROV1 ovarian -34.9% | OVCAR-3 ovarian -6.29% | HS 578T breast -19.3% | T-47D breast -15.6% | MDA-MB-435 melanoma -88.4% | SW-620 colon -78.7% | MCF7 breast -69.2% | HCT-116 colon -87.9% | HCC-2998 colon -80.9% | KM12 colon -56%
